The list is not random: actives were taken first. Their share in the collection is about 10%.
Pf growth 96h = P. falciparum growth inhibition at 96 hour, primary screen for plastid delayed-death inhibitors; P. falciparum luciferase reporter growth, 96 h; Potency, µM (highest dose often 28.7 µM), usual class: inhibitors; AID 504834; hit rate 6.9% among 320,000
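P. falciparum expressing integrated firefly luciferase grown in erythrocytes (2% hematocrit, 0.05% parasitemia final) with compounds for 96 hours at 37 C, 5% CO2. Growth inhibition read as loss of luminescence after adding luciferase detection reagent.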
NS1 function inh = blocks influenza NS1 protein function. Potency, µM (top dose mostly 46.1 µM). hit rate 0.4% among 270,000. AID 2326; calls by dose curve; also: actives are rising curves; nearly all actives have a fitted effect of over 50% in size
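Compounds were scored for reversing the slow growth caused by influenza A NS1 in S. cerevisiae, measured by optical density at 600 nm. Assay medium contained 2% galactose at pH 6.0; NS1-free yeast of the same strain were the positive control.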
Pf growth 48h = inhibits P. falciparum growth in the first generation, 48 h; P. falciparum luciferase growth in erythrocytes, 48 h; hit rate 5.9% among 310,000; Potency, µM (doses to about 28.7 µM), usual class: inhibitors; AID 504832
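Compounds are pin-transferred into medium, infected erythrocytes (2% hematocrit, 0.1% parasitemia final) are added, and plates sit one parasite generation at 37 C in 5% CO2. Detection reagent is then added and luminescence measured.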
SARS PLP yeast = inhibitors of SARS-CoV papain-like protease in yeast; S. cerevisiae expressing SARS-CoV PLpro, growth rescue; AID 485353; Potency, µM (doses to about 32.9 µM), most hits filed as activators; hit rate 0.19% among 330,000; calls by dose curve; also: nearly all actives have a fitted effect of over 55% in size
A number is an active result. Unless noted, calls follow the shape of the dose curve; as a rule, active = well fitted inhibition curve with a large enough effect; inconclusive = small, poorly fitted or top-dose-only effect, or another doubt; inactive = no such curve, though single readings can be large or run the other way.

Results for O=C(O)CCn1cc(/C=C2/NC(=S)N(c3ccccc3)C2=O)c(-c2ccccc2)n1 ?
Pf growth 96h: 3.7µM; NS1 function inh: inactive; Pf growth 48h: inactive; SARS PLP yeast: inactive

What do the screens show for `CCOC(=O)NC(=O)CSc1nc2ccccc2[nH]1`?
Pf growth 96h: inactive; NS1 function inh: inactive; Pf growth 48h: inactive; SARS PLP yeast: inactive

What do the screens show for `CC(C)c1nc(N2CCN(C(=O)c3ccco3)CC2)c(C#N)c2c1COC(C)(C)C2`?
Pf growth 96h: inconclusive; NS1 function inh: inactive; Pf growth 48h: inconclusive; SARS PLP yeast: inactive

How did Cc1ccc[n+](C(C)C(=O)Nc2ccc(C)c([N+](=O)[O-])c2)c1 (configuration not stated) do in these assays?
Pf growth 96h: 12µM; NS1 function inh: inactive; Pf growth 48h: inconclusive; SARS PLP yeast: inactive

How did CCOC(=O)c1cnc2cc(F)c(F)cc2c1N1CCN(C)CC1 do in these assays?
Pf growth 96h: inconclusive; NS1 function inh: inactive; Pf growth 48h: inconclusive; SARS PLP yeast: inactive

What do the screens show for `CCCCN(C)CCC(=O)Nc1ccc(F)c(F)c1`?
Pf growth 96h: inactive; NS1 function inh: inactive; Pf growth 48h: inactive; SARS PLP yeast: inactive

How did COc1ccc(C2NC(c3ccc(OC)cc3)C(c3ccccc3)C(=O)C2c2ccccc2)cc1 (configuration not stated) do in these assays?
Pf growth 96h: 10.4µM; NS1 function inh: inactive; Pf growth 48h: 11.7µM; SARS PLP yeast: inactive

Results for COc1ccc(NC(=O)C2CCCN(S(=O)(=O)c3cccnc3)C2)c(OC)c1 (configuration not stated) ?
Pf growth 96h: inactive; NS1 function inh: inactive; SARS PLP yeast: inactive

Results for Cc1noc(C)c1COc1ccccc1C(=O)N(C)Cc1ccc(C(C)(C)C)cc1 ?
Pf growth 96h: 14.7µM; Pf growth 48h: 11.7µM; SARS PLP yeast: inactive

What do the screens show for `CC/C(=N\NC(=O)c1cccnc1)c1ccc2c(c1)OCCO2`?
Pf growth 96h: 0.93µM; Pf growth 48h: inactive; SARS PLP yeast: inactive

What do the screens show for `CC(=O)c1cccc(NC(=O)CCN2C(=O)C3C4CCC(C4)C3C2=O)c1` (configuration not stated)?
Pf growth 96h: inconclusive; NS1 function inh: inactive; Pf growth 48h: inactive; SARS PLP yeast: inactive

Results for CCN1CCCC1CNC(=O)c1ccc2c(c1)NC(=O)/C(=C\c1ccc(OC)c(OC)c1)S2 (configuration not stated) ?
Pf growth 96h: inconclusive; NS1 function inh: inactive; Pf growth 48h: 4.65µM; SARS PLP yeast: inactive

Results for COC(=O)CSc1nc2ccc(NC(=O)CSc3nnnn3Cc3ccccc3)cc2s1 ?
Pf growth 96h: inconclusive; NS1 function inh: inconclusive; Pf growth 48h: inactive; SARS PLP yeast: inactive

How did Cc1ccc(-c2nc(P(=O)(c3ccccc3)c3ccccc3)c(N3CCOCC3)o2)cc1 do in these assays?
Pf growth 96h: 10.4µM; NS1 function inh: inactive; Pf growth 48h: 10.4µM; SARS PLP yeast: inactive

Results for COc1cc(CNc2cccc3[nH]c(C(F)(F)F)nc23)cc(OC)c1 ?
Pf growth 96h: inactive; NS1 function inh: inconclusive; Pf growth 48h: 2.08µM; SARS PLP yeast: inactive

Results for CCC(C)Sc1ccc([C@H]2N[C@@](CC(C)C)(C(=O)OC)[C@H]3C(=O)N(CC)C(=O)[C@@H]23)cc1 (some centres not stated) ?
Pf growth 96h: inconclusive; Pf growth 48h: 9.3µM; SARS PLP yeast: inactive

What do the screens show for `Cc1c(Cl)cccc1NC(=O)NN1CCN(C)CC1`?
Pf growth 96h: inactive; NS1 function inh: inactive; Pf growth 48h: inactive; SARS PLP yeast: inactive

What do the screens show for `O=C(c1ccc2c3c(cccc13)CC2)C1CCCN(CC2CC2)C1` (configuration not stated)?
Pf growth 96h: inconclusive; NS1 function inh: inactive; Pf growth 48h: inconclusive; SARS PLP yeast: inactive

What do the screens show for `Cc1ccc(N(Cc2ccccc2)C(=O)c2cc(S(=O)(=O)N3CCOCC3)ccc2C)cc1`?
Pf growth 96h: inconclusive; Pf growth 48h: 10µM; SARS PLP yeast: inactive

How did O=C(Nc1ccc(OC(F)(F)F)cc1)c1ccc(S(=O)(=O)N2CCOCC2)o1 do in these assays?
Pf growth 96h: inconclusive; NS1 function inh: inactive; Pf growth 48h: inactive; SARS PLP yeast: inactive

How did CC(=O)c1ccc(S(=O)(=O)NC2CCCCCCC2)cc1 do in these assays?
Pf growth 96h: inactive; NS1 function inh: inactive; Pf growth 48h: inactive; SARS PLP yeast: inactive

How did CCOc1nc2cnccc2n(CC(=O)Nc2ccc(C)c(C)c2)c1=O do in these assays?
Pf growth 96h: inconclusive; NS1 function inh: inactive; Pf growth 48h: inactive; SARS PLP yeast: inactive

Results for CC(C)N(Cc1nccn1C)C(=O)CC1C(=O)NCCN1Cc1ccc(F)cc1 (configuration not stated) ?
Pf growth 96h: 13.1µM; NS1 function inh: inactive; Pf growth 48h: inactive; SARS PLP yeast: inactive
